# Reference: the supplement of paper PMC6555819
# Tested on: VDR:RXRa (NR concentration 270 nM, RXRa partner concentration 90 nM)
# Assay: PBM binding z-score (relative to random genomic background probes); higher = stronger binding; sequences stand for … in GC…GCGATTGACAGCGTAGAATGAAGG
# Procedure: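 Protein-binding microarray (Agilent 4x180K custom design, double-stranded 60-nt probes: 5' GC cap, 34-nt variable region, 24-nt constant primer region; full probe sequence given). Purified or IVT nuclear receptor:RXRα heterodimers (3:1 NR:RXRα, mostly 270:90 nM) or homodimers were incubated for 1 h in PBS with 2% milk and no ligand, then detected with Alexa488 antibodies. Fluorescence from o1-orientation probes (~5 replicates averaged) was converted to z-scores against 500 random hg19 background probes. Variable regions are seed direct-repeat (DR0–DR5) sites, all their single-nucleotide variants and half-site ablations.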
row,Sequence,PBM binding z-score
1,TCATATAGGTAAAGGTGAAACTCGAACGATATGA,0.901
2,CGAACTAGGTCATCCAGGACATTGAATACATTGA,5.52
3,GCTCGTTGGTCAGTAAAAGGTCACACACCGGTCG,4.26
4,ATCTCTAGGTAAAAAGTTCAGTGAAAGAGAGGAC,1.39
5,TCATGTAGGTAAATGCTAGGTGAAAGTCCGATCT,0.587
6,CGTCAAAGTTCAACTAGGGTAACGTAAAGCACGC,5.28
7,CCAGCTAGGTCATGGTCAGCTAATCTACAGTATG,1.6
8,TCTAGTTGGACAAAGGTCACACACTCGAAATGCG,5.09
9,GTACCTAGGTGAATAGGTCGTTGATGAGTAGGCG,0.549
10,CTAACTAGGTCAAAGGTCAAAGTCGAGCCAACCA,6.59
11,CCAGACAGGTGCGAAGGTAACTCAGCCTCGATTA,-0.435
12,TCATATCGGTAAAGGTGAAAGTCGAACGATATGA,0.691
13,ATCGAAAGGCCGACGAGGTGAGTATACACCGTTT,0.176
14,TCTTGTAGCTCAGCAGGTTAAGAAAGCTGGCCAA,-0.236
15,ATCTGTAGGTTAAGGGTCATTCAGGTTGGTTCGC,5.77
16,CGTCCAAGGTTAGCAGGTCAGTGAAAGCGACGTG,1
17,ATCGAAAGGTCGCGGTGAGTATAGAGAAAGGGAA,3.74
18,GCTTACGGGTCAAAGGGTATAGCATGAATAGAAT,5.84
19,GCTTACGGGTCAAAGCTTATAGCATGAATAGAAT,3.36
20,ATCCCTAGGTAAAGTTCAGTGAAAGATCGATAGA,1.37

row,Sequence,PBM binding z-score
1,AGAACGAGGGCAATGAGTTGACAGCACGGGTGGC,5.03
2,ACTAGCAGGCCCAGTTTGGGTCACTCAAACAAAG,-0.198
3,CAAACTAGGTCACGACAGGTCAAAGTCGAATGAC,6.07
4,ACAGACAGGTGATGAAAGTAACTCAGGCTATCAT,-0.184
5,TAGCCTAGGTCAGTCAGGGGCCAGTATAGAAAGC,0.785
6,TAGCCTAGGTCATTGGGCCAGAATAGTACGCATC,2.01
7,TCTAGTTGGTCAAACGTCACACACTCGAAATGCG,0.811
8,ATATGTAGGTTAGCTGGGTTCATTCAGACTAGGC,6.4
9,ACAGACAGGTGATGAAGGTAACTGAGGCTATCAT,0.346
10,GGAACGAGGGCACGTTGATAGCAGAGTTTGATGG,0.909
11,ATCTTTAGGTAACAAGTTCAGTGAAAGAGAGGAC,1.81
12,CCTAGCAGGCCAATCTGGGTCACTAAAGGCTTGA,0.366
13,TCTGCAAGGTCAACGATGGTCAGCTAATCTGCTA,4.53
14,ATCTCTAGGTAACCAAGTTCCGTGAATGCCGAAC,0.306
15,TAGCCTAGGTCAGAACGGGCCAGTATACGCTATA,0.299
16,CAAACTAGGTCAAAGATCAAAGTCGAGCCAACCA,2.52
17,ACAGCCAGGTGAGTGAAGGTAACTCAGCTGGACG,-0.635
18,AGTCAAAGTTCAGGACGAGGTAGCGTAAAGCACG,2.43
19,CCGAGTTGGTCAGGAGGTCACACACCGGATATGA,4.19
20,CCTATTGGGCCAAAAAGGTCATTGATGCCGATAA,5.02
